The values below come from PubChem BioAssay AID1671194 (National Center for Advancing Translational Sciences (NCATS), 2021).

The campaign covered roughly 140,000 compounds. About 240 (0.17%) were called active. Where a call stands in place of a potency, no number is given. Inconclusive results (about 9%) are left out. Calls come from the whole dose curve; as a rule, active = well fitted inhibition curve with a large enough effect; inconclusive = small, poorly fitted or top-dose-only effect; inactive = no such curve, though single readings can be large or run the other way. Only a selection was taken, and actives are over-represented in it overall.
Potency is the fitted concentration of half-maximal effect.

The test can be described thus: Primary qHTS assay for inhibitors of alpha-synuclein gene (SNCA) expression. Note: nearly all actives have a fitted effect of over 45% in size. Conditions: HEK-293 SNCA-luciferase knock-in, luminescence, 24 h; series mostly up to 57.2 µM. A general note: In qHTS, concentration-response curves come from the screen itself.
Regarding `Cc1cc(OC2CN(C(=O)c3ccccc3F)C2)ccc1F`, the Potency entry was “inactive”.

With `Oc1ccc(-c2nc(C3CC3)nc3c2CN(Cc2ccc(F)cc2)CC3)cc1`, the Potency entry was “inactive”.

`O=C(NCC1CC1)c1ccc2nnc(Cc3ccc(Cl)cc3)n2c1`: the Potency result is “inactive”.

Turning to `CCOc1ccccc1C(=O)Nc1ccc2c(c1)N(C)C(=O)c1ccccc1S2`, the Potency result is “inactive”. The result for `COC(=O)N1CCN(C(=O)c2cccc(-c3ccccc3OC)c2)CC1` reads “inactive”. In the case of `O=C(c1cccs1)N1CCCCCC1CN1CCCC1` (stereo not given) it was “inactive”.

As for `CCc1nc2c(c(-c3ccc(O)cc3)n1)CCN(Cc1cccc(OC)c1)CC2`, the Potency entry is “inactive”.

On to `CCOc1ccc2c(n1)CCN(C(=O)NC1CCCCC1)C2`, for which the Potency entry is “inactive”. Consider `O=C1CC2(CCN(C(=O)C3CCCN3C(=O)Cc3ccccn3)CC2)Oc2ccccc2N1` (stereo not given), for which the Potency entry is “inactive”. The result for `CNC(=O)C1CCCCN1Cc1ccc(-c2cccs2)cc1` (stereo not given) reads “inactive”; that for `Cc1nn2c(c1-c1ccccc1-c1ccccc1)N(CC1CC1)CCC2`, 2510 nM (active); that for `CCn1ccc(C(=O)N2CCC(C3CCN(C(C)=O)CC3)C2)n1` (stereo not given), “inactive”. In the case of `Cc1ccc(C(=O)N2CCCN(C(=O)C3CC3)c3ccccc32)cc1F`, the Potency result was “inactive”. On to `O=C(c1ccccc1Cl)N1CCCN(c2cc(-c3ccc(F)cc3)[nH]n2)CC1`, for which the Potency result was “inactive”. With `COc1cccc(CCC(=O)N2CCCN(S(C)(=O)=O)c3ccccc32)c1`, the Potency entry is “inactive”. With `COc1ccc(CN2CCN(c3ccccc3)CC2C)c(OC)c1OC` (stereo not given), the Potency result was “inactive”.

Regarding `O=C(COc1ccc(F)cc1)NC1CCc2n[nH]c(=O)n2CC1` (stereo not given), the Potency entry is “inactive”. The result for `Cc1nn2c(c1-c1ccccc1-c1ccccc1)N(C(=O)CN1CCOCC1)CCC2` reads “inactive”. Regarding `O=C(NCC1Cn2cccc2CN1Cc1ccccc1)c1ccco1` (stereo not given), the Potency result was “inactive”. The result for `CCN1C(=O)c2ccccc2Sc2ccc(NC(=O)Cc3ccc(OC)cc3)cc21` reads “inactive”; that for `O=C(O)COc1ccc(-c2nccc3c2C(=O)N(Cc2ccccc2)CC(COc2cccc(C(F)(F)F)c2)O3)cc1` (stereo not given), “inactive”. On to `CC(C)(C)c1csc(NC(=O)c2ccc3c(c2)OCCN(C2CCC2)C3)n1`, for which the Potency entry was “inactive”. In the case of `Cc1cn2nc(C(=O)Nc3ccc(F)cc3C)cc2c(N(C)Cc2ccccc2)n1` it was “inactive”; in that of `COc1ccc(-c2cc3nc4c(c(=O)n3[nH]2)CCN(C(=O)c2ccccc2C)C4)cc1`, “inactive”; in that of `COCc1nc(C2CC(N)C2)cc(N2CCC(c3[nH]ncc3C)CC2)n1` (stereo not given), “inactive”.
